Here are results for one compound from PubChem BioAssay AID651871 (Sanford-Burnham Center for Chemical Genomics, 2012).

For the test, the system named is H9c2. Description: protection of cardiomyocytes from stress damage, SAR follow-up, cell-based, panel, H9c2 and HL-1, ATP luminescence, set 2 (AID 651871).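 Also: cells exposed to stressor for 2 h before ATP readout; reference of the scale not given here.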 As to conditions: H9c2/HL-1 cardiomyocytes, 2-deoxyglucose stress, with 2-deoxyglucose, run 4, at 39.5 µM (top of the series).

Turning to `COc1ccc2c(c1OC)C(=O)N1c3ccccc3C(=O)N(Cc3cccc(Cl)c3Cl)C21` (stereo unspecified), the activity (protection/inhibition) was found to be 71%.
